A short description of experiment [1]: AP1 Signaling Pathway (AID 357; active means well fitted curve in either direction with a large enough effect, not every such curve was filed as active;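 further: ME-180 reporter cells stimulated with EGF at its EC50 level; on the % scale 0 is the no-effect control and ±100 the full control effect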). A digest of the protocol: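 Read-out was the 460nm/530nm emission ratio (excitation 405nm) after CCF4 loading for 2.5 hours at room temperature. Cells carried an AP-1-driven beta-lactamase reporter, were stimulated with EC50 EGF plus compound for 5 hours, and AC50 values came from titrations.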
Experiment [2] addresses Cytochrome P450 1A2 (Homo sapiens) (UniProt P05177). The experiment in a line: p450-cyp1a2 (AID 410; calls by dose curve;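 further: -100% = full effect of reference inhibitor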). A digest of the protocol:
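20nM CYP1A2, 100uM Luciferin-ME (=Km), 100mM KPO4; cpd 10 min RT; +NADPH regen, 60 min RT; stop/detect 20 min; luminescence. Normalized to furafylline 57 uM = full inhibition.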

Experiment [3] is described as follows: NFAT Signaling Pathway (AID 444; active means well fitted curve in either direction with a large enough effect, not every such curve was filed as active;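 further: carbachol stimulus at about its EC50 of 1 µM final; on the % scale 0 is the no-effect control and ±100 the full control effect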). The conditions noted are these: Jurkat NFAT-bla M1, carbachol, beta-lactamase ratio, 5 h; at 17.2 µM (top of the series) unless noted. A digest of the protocol: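 Read-out: CCF4 FRET ratio (460 nm/530 nm) after 1 h RT dye loading, used for %activity and AC50 from titration series. Cells: Jurkat NFAT-β-lactamase/M1 line, treated with compound plus 1 uM carbachol for 5 h, 37 °C.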

Experiment [4] is described as follows: Stat Signaling Pathway (AID 446; active means well fitted curve in either direction with a large enough effect, not every such curve was filed as active;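 further: ME-180 cervical cancer cells given 40 pM IL-6 alongside compound; SIE-controlled beta-lactamase reporter measured as 460/530 nm FRET emission ratio; on the % scale 0 is the no-effect control and ±100 the full control effect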). In short, it runs like this: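 Overnight-plated ME-180 cells bearing a STAT Inducible Element beta-lactamase reporter; 5 h co-exposure to compound and 40 pM IL-6; values normalized to 300 pM IL-6 and 125 nM JAK inhibitor controls.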
Experiment [5] addresses Glucocorticoid receptor (Homo sapiens) (UniProt P04150). The experiment in a line: GR-GFP Redistribution (AID 450;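 active means compounds whose dose series gives a full or clear partial fitted curve of increased nuclear translocation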; further: potency means the concentration at half of the fitted maximal effect). The following applies: U2OS GR-GFP nuclear translocation, laser cytometry, 2 h.
Experiment [6] shares this target. In words: GR-EFC Redistribution (AID 451; calls by dose curve; further: potency means the concentration at half of the fitted maximal effect). The following applies: CHO-K1 GR-EFC translocation, beta-gal luminescence, 2 h. In short, it runs like this:
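Translocation of GR-ED fusion to nuclear EA restores b-gal, read by luminescence after 1 h room-temperature detection. Engineered CHO-K1 biosensor cells, 1,000/well, exposed 2 h at 37 C to titrations up to 46 uM final.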

Experiment [7] has as its target Mitogen-activated protein kinase 10 (Mus musculus) (UniProt Q61831). In words: JNK3 AlphaScreen Assay (AID 530; active means well fitted curve in either direction with a large enough effect, not every such curve was filed as active;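 further: kinase came from lysate of stimulated human HepG2 cells; signal reports phosphorylation of biotinylated GST-cJun 1-79 at Ser73 with 10 µM ATP; on the % scale 0 is the no-effect control and ±100 the full control effect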). A digest of the protocol: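 Kinase buffer: 20 mM Tris-HCl pH 7.6, 10 mM MgCl2, 1 mM DTT, 0.1 mM Na3VO4, 0.01% Tween-20; ATP 10 uM. Substrate biotin-GST-cJun(1-79), enzyme from activated HepG2 lysates. Detection by Ser73 phospho-antibody AlphaScreen.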
(In Alpha technology, singlet oxygen from a donor bead excites a nearby acceptor bead.)

In experiment [8] the target is 3',5'-cyclic-AMP phosphodiesterase 4B (Homo sapiens) (UniProt Q07343). In words: qHTS Assay for Inhibitors of PDE-IV (AID 607; active means well fitted activation curve with a large enough effect in the main read-out, with a control signal flat, not every such curve was filed as active; further: % of control where 0% means no effect). A digest of the protocol: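 Live HEK293 cells with a modified cyclic nucleotide-gated (CNG) channel report intracellular cAMP via membrane-potential dye fluorescence (ex 535/em 590 nm). Endogenous PDE-IV was targeted. Compounds were tested at up to 22.9 uM final; RO 20-1724 100 uM served as control.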
(qHTS replaces the single test concentration by a dilution series.)

Experiment [9] is described as follows: qHTS Assay for Lipid Storage Modulators (AID 1519; calls by dose curve). The conditions noted are these: Drosophila S3 cells, BODIPY lipid droplet/cell ratio, laser cytometry, cells loaded with oleic acid; for activity change, negative = inhibition: at 25.7 µM (top of the series). In short, it runs like this:
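Cells seeded at 5,000 per well were treated with compounds over a concentration series and loaded with oleic acid (400 uM, as added). Lipid droplet fluorescence (488 nm excitation, 500-530 nm channel) was read by laser-scanning cytometry and normalized to 20 uM Triacsin C.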

Experiment [10] concerns the target Ubiquitin carboxyl-terminal hydrolase 1 (Homo sapiens) (UniProt O94782). The experiment in a line: Inhibitors of USP1/UAF1: Pilot qHTS (AID 504865).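 Further: rhodamine fluorescence freed from ubiquitin-rhodamine substrate followed over time; top concentration of the series differs between compounds; on the % scale 0 is the no-effect control and ±100 the full control effect; nearly all actives have a fitted effect of over 35% in size.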 In short, it runs like this: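 1nM USP1/UAF1 + cpd, 15 min RT; start w/ Ub-Rho 150nM final; kinetic FL 480/540 nm, 6 reads q60 s. Buffer 50mM HEPES pH 7.8, 0.5mM EDTA, 1mM TCEP, 0.01% Tween-20, 0.1 mg/ml BSA.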
Experiment [11] is described as follows: S16 Schwann cell viability assay (CellTiter-Glo assay) (AID 624031).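 Further: native untransfected S16 rat Schwann cells; cellular ATP luminescence as a viability measure; plate controls were DMSO-treated cells for no effect and cell-free wells for full effect; nearly all actives have a fitted effect of over 70% in size.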 In short, it runs like this:
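Parental S16 cells, 24 h compound, 37 °C. ATP-luminescence viability; DMSO = 0% activity, empty wells as reference; curves classified by fit quality and efficacy.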
(Cellular ATP, detected with luciferase, serves as a proxy for viable cell number.)

Experiment [12] in a line: qHTS profiling for inhibitors of Plasmodium falciparum proliferation (AID 504749).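 Further: 0% = DMSO vehicle and full inhibition = artemisinin control; nearly all actives have a fitted effect of over 60% in size.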 The following applies: P. falciparum in erythrocytes, SYBR Green DNA, 72 h, at 12.8 µM (top of the series). A digest of the protocol: (§1)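 In a 72 h erythrocytic culture (37 C, humidified, 5% CO2) at 2.5% hematocrit and 0.3% starting parasitemia, compounds were tested; SYBR Green I in detergent lysis buffer stained parasite DNA overnight.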

The test system of the next experiment is 3D7. Described as above. The conditions noted are these: P. falciparum in erythrocytes, SYBR Green DNA, 72 h; series mostly up to 12.8 µM. A digest of the protocol:
as §1

The next experiment concerns AS120. The description is as above. The conditions noted are these: P. falciparum in erythrocytes, SYBR Green DNA, 72 h; series mostly up to 12.8 µM. A digest of the protocol:
as §1

Another experiment concerns ATS189. The experiment is described as above. The following applies: P. falciparum in erythrocytes, SYBR Green DNA, 72 h; series mostly up to 12.8 µM. In short, it runs like this: as §1
The subject of another experiment is CP217. Described as above. The following applies: P. falciparum in erythrocytes, SYBR Green DNA, 72 h; series mostly up to 12.8 µM. A digest of the protocol:
as §1

The test system of another experiment is CP247. The experiment is described as above. The conditions noted are these: P. falciparum in erythrocytes, SYBR Green DNA, 72 h; series mostly up to 12.8 µM. A digest of the protocol: as §1
The next experiment concerns CP250. The description is as above. The conditions noted are these: P. falciparum in erythrocytes, SYBR Green DNA, 72 h; series mostly up to 12.8 µM. In short, it runs like this: as §1
The subject of another experiment is SC27B. The description is as above. The following applies: P. falciparum in erythrocytes, SYBR Green DNA, 72 h; series mostly up to 12.8 µM. A digest of the protocol:
as §1

A short description of experiment [13]: S16 Schwann cell PMP22 intronic element firefly luciferase assay (AID 624032).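 Further: plate controls were DMSO for no effect and PTC124 positive control mean for full effect; nearly all actives have a fitted effect of over 30% in size.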 A digest of the protocol: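 Luciferase reporter of PMP22 intronic-element expression in stably transfected S16 rat Schwann cells, read by ONE-Glo luminescence after 24 h compound exposure at 37 C. Activity scaled between DMSO (0%) and positive-control PTC124; concentration-effect curves quality-classified.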

Where [14] appears, read: measured here: cell count channel max response.
[15] abbreviates: measured here: lipid channel max response.

Records with an inconclusive call do not appear. The source made the active and inactive calls. Unless noted, the call rests on the fitted dose curve; in most records, active means well fitted curve in the direction sought with a large enough effect; inconclusive means small, poorly fitted or top-dose-only effect, or another doubt; inactive means no such curve, though single readings can be large; an effect the other way counts as inactive or inconclusive. A value given as a limit tells only on which side of the number the result lay.

Sequence of Glucocorticoid receptor (Homo sapiens) (P04150 whole entry, looked up): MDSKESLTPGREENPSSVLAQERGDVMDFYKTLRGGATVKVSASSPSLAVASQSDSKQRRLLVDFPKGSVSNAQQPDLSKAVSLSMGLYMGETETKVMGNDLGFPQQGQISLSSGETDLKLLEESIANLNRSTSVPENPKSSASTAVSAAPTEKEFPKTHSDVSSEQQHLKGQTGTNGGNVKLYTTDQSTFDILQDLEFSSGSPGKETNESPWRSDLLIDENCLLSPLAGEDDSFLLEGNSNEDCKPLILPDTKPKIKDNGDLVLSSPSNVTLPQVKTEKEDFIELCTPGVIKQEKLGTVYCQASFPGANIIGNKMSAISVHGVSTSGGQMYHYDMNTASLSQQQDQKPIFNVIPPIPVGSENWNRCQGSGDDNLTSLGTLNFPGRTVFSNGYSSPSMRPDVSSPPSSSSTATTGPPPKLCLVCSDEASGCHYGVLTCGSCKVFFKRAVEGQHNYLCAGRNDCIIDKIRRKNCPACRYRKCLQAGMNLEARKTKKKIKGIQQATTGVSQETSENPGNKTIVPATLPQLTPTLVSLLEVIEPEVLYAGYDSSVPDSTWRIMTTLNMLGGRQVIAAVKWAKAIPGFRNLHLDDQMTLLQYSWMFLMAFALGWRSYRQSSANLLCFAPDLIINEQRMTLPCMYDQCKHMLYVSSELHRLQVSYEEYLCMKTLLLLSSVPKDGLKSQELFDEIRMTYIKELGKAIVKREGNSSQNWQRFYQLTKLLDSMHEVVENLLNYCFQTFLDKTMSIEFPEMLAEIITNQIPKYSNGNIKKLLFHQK
Sequence of Ubiquitin carboxyl-terminal hydrolase 1 (Homo sapiens) (O94782 whole entry, looked up): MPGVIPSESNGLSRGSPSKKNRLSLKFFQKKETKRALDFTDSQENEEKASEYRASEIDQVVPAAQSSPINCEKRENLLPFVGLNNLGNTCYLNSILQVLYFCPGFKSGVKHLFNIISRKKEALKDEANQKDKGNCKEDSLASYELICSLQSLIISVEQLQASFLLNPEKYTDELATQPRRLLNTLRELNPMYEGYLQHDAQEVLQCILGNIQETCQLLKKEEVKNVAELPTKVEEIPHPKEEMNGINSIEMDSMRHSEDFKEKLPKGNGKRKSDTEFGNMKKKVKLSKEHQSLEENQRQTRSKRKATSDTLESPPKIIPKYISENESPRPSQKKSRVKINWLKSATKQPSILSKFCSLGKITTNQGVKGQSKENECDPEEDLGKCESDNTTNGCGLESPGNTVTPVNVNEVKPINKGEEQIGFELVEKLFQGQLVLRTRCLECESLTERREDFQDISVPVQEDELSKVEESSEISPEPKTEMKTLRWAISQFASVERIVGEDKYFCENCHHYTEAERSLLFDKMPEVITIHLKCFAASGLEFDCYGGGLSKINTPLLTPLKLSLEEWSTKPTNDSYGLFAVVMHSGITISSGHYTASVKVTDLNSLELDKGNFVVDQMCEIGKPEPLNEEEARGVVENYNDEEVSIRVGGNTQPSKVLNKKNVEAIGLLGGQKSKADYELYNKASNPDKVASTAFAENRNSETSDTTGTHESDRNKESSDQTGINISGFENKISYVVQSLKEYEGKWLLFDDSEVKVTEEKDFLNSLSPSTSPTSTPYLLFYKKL
Sequence of Cytochrome P450 1A2 (Homo sapiens) (P05177 whole entry, looked up): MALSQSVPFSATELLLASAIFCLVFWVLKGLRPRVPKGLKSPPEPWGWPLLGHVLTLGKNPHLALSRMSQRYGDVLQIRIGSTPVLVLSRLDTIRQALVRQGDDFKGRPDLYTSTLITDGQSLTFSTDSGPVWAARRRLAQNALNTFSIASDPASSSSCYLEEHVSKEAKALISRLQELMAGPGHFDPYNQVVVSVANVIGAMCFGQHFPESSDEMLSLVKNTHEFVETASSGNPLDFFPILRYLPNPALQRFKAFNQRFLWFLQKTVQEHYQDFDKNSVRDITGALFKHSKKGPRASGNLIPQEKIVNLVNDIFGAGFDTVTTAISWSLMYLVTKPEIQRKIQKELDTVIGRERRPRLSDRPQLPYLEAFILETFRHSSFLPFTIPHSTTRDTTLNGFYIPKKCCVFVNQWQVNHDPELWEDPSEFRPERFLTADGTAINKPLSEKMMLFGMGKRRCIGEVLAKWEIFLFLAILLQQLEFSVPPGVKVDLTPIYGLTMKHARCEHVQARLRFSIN
Sequence of 3',5'-cyclic-AMP phosphodiesterase 4B (Homo sapiens) (Q07343 whole entry, looked up): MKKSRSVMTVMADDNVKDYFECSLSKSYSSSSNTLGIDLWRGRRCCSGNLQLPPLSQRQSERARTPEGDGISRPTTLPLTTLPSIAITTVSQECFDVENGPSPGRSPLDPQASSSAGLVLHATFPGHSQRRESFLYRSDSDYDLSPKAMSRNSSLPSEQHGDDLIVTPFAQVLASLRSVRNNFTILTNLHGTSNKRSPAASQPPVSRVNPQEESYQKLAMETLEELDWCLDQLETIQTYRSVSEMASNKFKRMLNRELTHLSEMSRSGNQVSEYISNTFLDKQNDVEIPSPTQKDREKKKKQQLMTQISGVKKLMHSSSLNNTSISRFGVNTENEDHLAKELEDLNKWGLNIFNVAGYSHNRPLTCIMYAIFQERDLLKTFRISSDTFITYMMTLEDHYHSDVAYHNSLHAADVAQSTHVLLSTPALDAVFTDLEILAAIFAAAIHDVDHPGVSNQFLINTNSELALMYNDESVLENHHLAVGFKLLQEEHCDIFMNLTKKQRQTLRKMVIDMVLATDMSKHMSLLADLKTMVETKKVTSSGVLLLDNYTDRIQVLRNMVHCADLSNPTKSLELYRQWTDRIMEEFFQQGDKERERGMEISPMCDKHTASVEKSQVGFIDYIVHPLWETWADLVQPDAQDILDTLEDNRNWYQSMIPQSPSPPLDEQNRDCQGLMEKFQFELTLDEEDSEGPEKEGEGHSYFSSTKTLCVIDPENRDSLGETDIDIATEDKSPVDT

`COc1ccc(C[C@@](C)(N)C(=O)O)cc1OC`: the call in experiment [1], in experiment [4], in [8] and in experiment [11] was inactive. Further, the Potency result (in experiment [2]; in experiment [7]; in experiment [10]; in the experiment with 3D7; in the experiment on AS120; with ATS189) was “inactive” throughout. For the same molecule, the Potency entry in the experiment with CP217, in the experiment with CP247, in the experiment with CP250 and in the experiment with SC27B was “inactive” in each case. For the same molecule, the activity change, negative = inhibition in experiment [3] was -8.96% (inactive); in experiment [9], -2.09% (inactive). For the same molecule, the Potency in experiment [5] and in experiment [6] was > 20.6 µM (inactive) throughout. Besides, the max response in experiment [9] (setting [14]) was -10.3%; in [9] (setting [15]), -12.4%. Besides, the figures for the activity, negative = inhibition in [12] (parasite line A) and in [12] (parasite line B) were 3.21% (inactive) and -23.5% (inactive), respectively.
As to `C=CCN1C(=CCO)[C@H]2C[C@H]3[C@@H]1CC[C@@]31c3ccccc3N3C=C4[C@@H]5N(/C=C/2[C@H]31)c1ccccc1[C@]51CC[C@H]2[C@H]1C[C@@H]4/C(=C/CO)N2CC=C`, the molecule was called inactive in experiment [1], in experiment [4], in experiment [8] and in experiment [11]. Moreover, the Potency result (in [2]; in experiment [7]; in [13]; with 3D7; in the experiment with AS120; in the experiment on ATS189) was “inactive” each time. In addition, the Potency result with CP217, in the experiment with CP247, in the experiment on CP250 and with SC27B was “inactive” in each case. The activity change, negative = inhibition in experiment [3] was -23.2% (inactive); in experiment [9] it was 0.271% (inactive). The Potency in experiment [5] and in experiment [6] was > 20.6 µM (inactive) throughout. Besides, the max response in experiment [9] (setting [14]) is -16.1%; in experiment [9] (setting [15]) it was -15.8%. The results for the activity, negative = inhibition in experiment [12] (parasite line A) and in [12] (parasite line B) were 1.83% (inactive) and 0.223% (inactive), respectively.
For the molecule `C[C@@]12CC3CC(N)(C1)C[C@@](C)(C3)C2`, the outcome in [1], in [4] and in [8] was inactive. For the same molecule, the Potency result in experiment [2], in experiment [7] and in experiment [10] was “inactive” in each case. In addition, the activity change, negative = inhibition is -7.73% (inactive) in experiment [3] and -4.9% (inactive) in [9]. Moreover, the Potency in experiment [5] and in [6] was > 20.6 µM (inactive) throughout. The max response is -3.32% in experiment [9] (setting [14]) and -3.78% in [9] (setting [15]).
For `O=c1[nH]c(=O)n([C@@H]2C[C@H](O)[C@H](CO)O2)cc1C(F)(F)F`, the call in [1] and in experiment [4] was inactive. Further, the Potency entry in experiment [2], in experiment [7] and in experiment [10] was “inactive” in each case. Moreover, the activity change, negative = inhibition in experiment [3] was 1.4% (inactive); in experiment [9], -0.507% (inactive). The Potency in [5] and in [6] was > 20.6 µM (inactive) in each case. Besides, the max response is -7.04% in experiment [9] (setting [14]) and -7.97% in [9] (setting [15]).
For `Cc1n[nH]c(=O)[nH]c1=O`, the outcome in [1], in experiment [4] and in experiment [8] was inactive. Also, the Potency entry in experiment [2], in experiment [7] and in [10] was “inactive” in each case. The activity change, negative = inhibition is -10% (inactive) in experiment [3] and 1.08% (inactive) in experiment [9]. The Potency in [5] and in [6] was > 20.6 µM (inactive) in each case. Moreover, the figures for the max response in experiment [9] (setting [14]) and in experiment [9] (setting [15]) were -2.21% and -2.22%, respectively.
In the case of `CO[C@H]1[C@H](O[C@H]2O[C@@H](C)[C@@H](O[C@@H]3C[C@](C)(O)[C@H](OC(=O)CC(C)C)[C@H](C)O3)[C@@H](N(C)C)[C@@H]2O)[C@@H](CC=O)C[C@@H](C)[C@@H](O)/C=C\C=C/C[C@@H](C)OC(=O)C[C@H]1OC(C)=O`, the outcome in experiment [1], in experiment [4], in experiment [8] and in [11] was inactive. For the same molecule, the Potency result (in experiment [2]; in experiment [7]; in experiment [13]; in the experiment on 3D7; in the experiment with SC27B) was “inactive” each time. In addition, the activity change, negative = inhibition in experiment [3] is -0.256% (inactive); in [9], -3.13% (inactive). Moreover, the Potency in [5] and in experiment [6] was > 20.6 µM (inactive) each time. The max response in experiment [9] (setting [14]) is -10.5%; in experiment [9] (setting [15]), -14%.

Source of the values: PubChem BioAssay (NCATS).
